Source: PubChem (National Center for Advancing Translational Sciences (NCATS))
IL-1B inflam inh: inflammasome signaling inhibition, IL-1 beta readout | THP-1 LPS/ATP IL-1B secretion, AlphaLISA, 16 h; stronger effect = lower value | activity change, % at 57.5 µM | 360,000 compounds, 4.7% hits; in the data active = activity change below about -50%; inconclusive = mostly about -30% to -49%; note: % is set by controls: 0 for no effect and ±100 for the full control effect
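THP-1 cells pretreated 1 hr with compounds (up to 57.5 uM final), then stimulated with LPS (250 ng/mL final) plus ATP (1.25 mM final); secreted IL-1B measured by AlphaLISA after 16 hr, decreased signal indicating inhibition.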
HT1080-NT tox: kills 2HG-producing HT-1080-NT fibrosarcoma cells; HT-1080-NT fibrosarcoma viability, CellTiter-Glo ATP luminescence, 48 h; Potency, µM (highest dose often 46.1 µM), for the others: at the highest dose activity, negative = less viability, usual class: cytotoxic; 360,000 compounds, 1.6% hits;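 note: NT is the 2HG producing partner of a matched IDH1 knockdown line; potency is the fitted concentration of half-maximal effect; 0% = DMSO-treated cells and -100% = media-only wells without cells; nearly all actives have a fitted effect of over 55% in size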
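Luminescent CellTiter-Glo readout after 48 hours of compound exposure at 37 degrees C defined viability of HT-1080-NT cells. Activity was normalized to DMSO wells and cell-free media wells; concentration-response curves were fitted and assigned curve classes.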
Giardia killer: kills Giardia lamblia; Giardia lamblia trophozoite viability; activity change, % at 7.66 µM, hits read low; 340,000 compounds, 0.15% hits; AID 540267; in the data active = activity change below about -80%; inconclusive = between about -30% and that limit;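 note: parasites exposed to compound for two days anaerobically before the ATP read; % is set by controls: 0 for no effect and ±100 for the full control effect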
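Killing of trophozoites was scored by loss of ATP luminescence after a 48 hrs anaerobic exposure to compounds at 37 deg C, using 100 cells per well.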
HT1080 IDH1KD tx: HT-1080 IDH1 knockdown cell toxicity (counter line); HT-1080 IDH1 knockdown viability, ATP luminescence, 48 h; Potency, µM (series often up to 46.1 µM), for the others: at the highest dose activity, negative = toxicity, actives largely listed as cytotoxic; 360,000 compounds, 2% hits;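 note: potency is the fitted concentration of half-maximal effect; 0% = DMSO wells and -100% = cell-free medium wells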
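Assay cells: HT-1080 with IDH1 knockdown, 750 per well, RPMI/5% FBS. Exposure: 48 h at 37 °C following 2 h pre-incubation. Read: CellTiter-Glo luminescence; fitted concentration-response, curve class assigned.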
TGFb SMAD3 inh: TGF-b pathway inhibition. AID 588855. 410,000 compounds, 1.2% hits. Potency, µM (highest dose often 46.1 µM), for inactives: at the top dose activity, negative = inhibition, most hits filed as inhibitors. HepG2 CAGA-GFP TGF-b/SMAD3 reporter, GFP fluorescence, 18 h; TGF-beta stimulated, 500 pg/mL final; note: potency is the fitted concentration of half-maximal effect; % is set by controls: 0 for no effect and ±100 for the full control effect; nearly all actives have a fitted effect of over 65% in size
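HEPG2 CAGA-GFP cells (1000/well, DMEM with 1% FBS) were pre-incubated 2 h at 37 degrees C, given compound by pin tool, then stimulated with TGF-beta at 500 pg/mL final for 18 h before per-cell GFP fluorescence imaging.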
HepG2 tox: kills HepG2 cells in TGF-b inhibitor counter-screen; HepG2 CAGA-GFP viability, ATP luminescence, 18 h; Potency, µM (highest dose often 46.1 µM), for inactives: at the top dose activity change, negative = cytotoxicity, most hits filed as cytotoxic; 410,000 compounds, 0.76% hits; AID 588856; note: potency is the fitted concentration of half-maximal effect
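HepG2 CAGA-GFP cells (1000/well, DMEM with 1% FBS) received compound, then TGF-beta at 500 pg/mL final, and were incubated 18 hours at 37 degrees C. Viability was read by CellTiter-Glo luminescence. Media-only wells were set as complete cell-killing and DMSO as no toxicity.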
Numbers without * were called inactive; i = inactive; ? = inconclusive; . = no result shown; ! = not active in a repeat; [ ] = dose if it differs, or a comment. In the library only some 6.5% were active in any assay of this set; here they are far more common. Unless noted, calls come from the whole dose curve; as a rule, active = well fitted curve in the direction sought with a large enough effect; inconclusive = small, poorly fitted or top-dose-only effect, or another doubt; inactive = no such curve, though single readings can be large; an effect the other way counts as inactive or inconclusive.

SMILES | IL-1B inflam inh | HT1080-NT tox | Giardia killer | HT1080 IDH1KD tx | TGFb SMAD3 inh | HepG2 tox
O=S(=O)(C/C(=C/CO)S(=O)(=O)c1ccccc1)c1ccccc1 | -106* | 7.1µM* | 8 | 2µM* | ? | 16µM*
COc1ccc(NC(=O)c2cc3ccccc3cc2OC)cc1 | -15 | 16µM* | -2 | 16µM* | -4% | -1%
COc1ccnc(Oc2ccccc2)c1C(=O)N/C=N/OCc1ccc(F)cc1Cl | ? | ? | -1 | 16µM* | ? | -49%
CCC(=O)N1CCN(c2ccc(NC(=O)COc3ccc(C)cc3C)cc2)CC1 | 22 | -4% | -1 | ? | -3% | 2%
O=C(C=Cc1ccccn1)c1ccccc1 | -98* | ? | -25 | 10µM* | 6.3µM* | 10µM*
COc1ccccc1NC(=S)N(Cc1ccccn1)Cc1ccccc1Cl | 19 | 1% | 19 | 9% | 11% | 7%
Cc1ccc2c(c1)c1c(n2CC(O)CN2CCC(C)CC2)CCCC1 (stereo unspecified) | -65* | -12% | -12 | -3% | ? | -63%
O=C(O)CN=C(NS(=O)(=O)c1ccc(Cl)cc1)c1ccccc1 | 0 | -4% | 2 | -3% | 5% | -2%
CCCCn1c(N)c(N(CCOC)C(=O)COC(=O)Cc2cccc(OC)c2)c(=O)[nH]c1=O | 1 | 8% | -29 | 10% | -22% | 3%
O=C(COC(=O)/C=C/c1ccc(C(F)(F)F)cc1)Nc1ccc2[nH]c(=O)[nH]c2c1 | 5 | -13% | 18 | -2% | -4% | 3.5µM*
COc1ccc(Cl)cc1NC(=O)CN(C)C(=O)c1cn2ccccc2n1 | 41 | -30% | -20 | ? | -6% | -16%
COc1ccc(NC(=O)C(=O)NCC2CCCN2S(=O)(=O)c2cc(C)ccc2C)cc1 (stereo unspecified) | -3 | ? | -9 | 18µM* | 0% | -20%
Clc1ccccc1CN1CCC(Cc2ccccc2)CC1 | i | -11% | -5 | -4% | -22% | -41%
Cc1cc(N/N=C/c2ccccc2)nc(NCc2ccccc2)n1 | -4 | -20% | -7 | -5% | ? | -20%
OC(COCC(F)(F)C(F)(F)C(F)(F)C(F)F)Cn1c2ccc(Cl)cc2c2cc(Cl)ccc21 (stereo unspecified) | -97* | ? | -29 | ? | 10µM* | -117%
COc1ccc(/C=C/C(=O)Nc2ccc(-c3nnc4n3CCCCC4)cc2)c(OC)c1 | -53* | -14% | -10 | -24% | -2% | 6%
COc1cc(SC)ccc1C(=O)Nc1ccc(C)cc1 | -57* | -3% | -16 | -3% | -6% | -26%
O=C1CCN(CCc2ccccc2)CCN1[C@H](COc1ccccc1)c1ccccc1 | -3 | -3% | -15 | -10% | 10µM* | -27%
CCn1cc([N+](=O)[O-])c(C(=O)Nc2ccn(Cc3ccccc3)n2)n1 | 13 | 3% | -14 | 10% | -4% | 15%
Cc1cccc(NC(=O)c2cc3ccccc3o2)c1 | -21 | 3%[9.24 µM] | 5 | -19% | -10% | -20%
COc1ccc(NC(=O)C2(C)CCN2Cc2ccccc2OC(F)F)cc1OC (stereo unspecified) | -6 | -8% | . | -19% | -21% | -17%
COC(=O)c1ccsc1NC(=O)CN1CCN(Cc2ccc3c(c2)OCO3)CC1 | -4 | -8% | 6 | -5% | -1% | 4%
Cc1ccnc(NC(=O)/C=C/c2ccccc2Cl)c1 | -69* | -21% | 1 | -17% | -14% | -25%
COC(=O)c1ccccc1NC(=O)c1cc2c(s1)-c1ccccc1OC2 | . | . | . | . | 18% | 5%
Cc1ccc(S(=O)(=O)c2nc(S(C)(=O)=O)sc2N2CCN(C)CC2)cc1 | ? | -1% | -4 | 0% | 1% | 11%
SMILES | IL-1B inflam inh | HT1080-NT tox | Giardia killer | HT1080 IDH1KD tx | TGFb SMAD3 inh | HepG2 tox
CC(C)c1nc2sc3c(SCC(=O)NCc4ccco4)ncnc3c2c2c1CCC2 | -10 | ? | ? | ? | -3% | -4%
COc1ccc(-n2c(SCC(=O)NCC3CCCO3)nc3c(c2=O)SCC3)cc1OC (stereo unspecified) | 8 | 9% | 10 | 9% | -3% | -17%
Cc1ccc2cc(C)c3nnc(SCC(=O)N4CCN(C(=O)c5ccco5)CC4)n3c2c1 | -23 | -14% | 11 | -1% | -13% | -18%
Cc1cc(N2CCOCC2)nc2ccc(NC(=O)CCC(=O)N3CCN(c4cccc(C(F)(F)F)c4)CC3)cc12 | -77* | 23µM* | 19 | ? | ? | -15%
COc1ccc(OC)c(C(C[N+](=O)[O-])c2c(C)cc3ccccn23)c1 (stereo unspecified) | 0 | 23µM* | -10 | 18µM* | -4% | -21%
O=C1N=C(N2CCCCC2)S/C1=C\c1ccncc1 | -52* | -27% | -1 | -25% | 3% | -11%
COc1ccc(C)cc1NC(=O)C1CCN(S(=O)(=O)c2ccccc2)CC1 | -3 | 12% | 11 | 10% | 2% | 0%
COC(=O)C1=C(C)N(Cc2ccccc2)C(=NCCc2c[nH]c3ccccc23)N[C@H]1c1cccc(C(F)(F)F)c1 | -50* | -28% | 2 | -19% | ? | -112%
O=C(N/N=C/c1cn(CC(=O)N2CCOCC2)c2ccccc12)c1cccnc1 | 17 | -1% | -13 | 1% | 1% | 19%
CC(=C/c1ccccc1)/C=N/n1c(-c2ccncc2)n[nH]c1=S | 48 | 5% | -23 | 13% | 25% | 0%
Cc1ccc(S(=O)(=O)NCC(=O)NCC(=O)N(C)Cc2ccc3ccccc3c2)cc1C | -52* | ? | 3 | -14% | ? | -42%
COc1ccc2nc3cc(Cl)ccc3c(Nc3cc(C(C)C)c(O)cc3C)c2c1 | -90* | 21µM* | 7 | ? | ? | -70%
COC(=O)c1ccc(O)cc1 | 9 | 11% | 4 | ? | -8% | -4%
Cc1ccnc(NS(=O)(=O)c2ccc(NC(=O)c3cc(-c4ccc(Br)cc4)nc4ccccc34)cc2)n1 | -21 | -11% | 13 | ? | -17% | -28%
CC1=C(C(=O)N2CCCCCC2)CC(CC(=O)NC2CCCC2)C(=O)N1Cc1ccc(C(C)(C)C)cc1 (stereo unspecified) | -73* | -5% | . | ? | . | .
